KinaseGlo FLuc = Counterscreen for Luciferase (Kinase-Glo TM) Inhibition | Luciferin 4-monooxygenase (Photuris pensylvanica), Q27757 | AID 1379, 2008 | Kinase-Glo luciferase, ATP luminescence, 8 min | 200,000 tested, 0.28% active | Potency, µM (doses to about 38.3 µM), inactives show at the top dose activity change, negative = inhibition, hits mostly inhibitors; active means well fitted inhibition curve with a large enough effect; inconclusive means small, poorly fitted or top-dose-only effect; further: potency means the concentration at half of the fitted maximal effect; nearly all actives have a fitted effect of over 60% in size
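Compounds were added to a substrate mix at pH 7.2 (50 mM imidazole, 10 uM ATP, within the enzyme's linear range), followed by Kinase-Glo detection reagent; luminescence was measured after 8 minutes at ambient temperature.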
LMNA splice mod = qHTS Assay for Modulators of Lamin A Splicing; 200,000 tested, 0.01% active; Potency, µM (top dose mostly 46.1 µM), inactives show at the top dose ratio change, negative = inhibition, usual class: inhibitors; HeLa LMNA splicing GFP/RFP minigene ratio, 48 h; active means well fitted inhibition curve with a large enough effect in the signal ratio, with a control signal flat, not every such curve was filed as active; inconclusive means small, poorly fitted or top-dose-only effect, or effect the other way, or a change in a side signal; the % refers to the signal ratio; further: potency means the concentration at half of the fitted maximal effect
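Read-out is the ratio of GFP to DsRed2 object intensity, acquired by 488 nm laser-scanning cytometry on HeLa lamin A-EGFP minigene reporter cells. Compound incubation 48 hrs at 37 °C in Opti-MEM with 2% FBS; DMSO 0.5% final.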
PNC inhibitor = High Content Assay for Compounds that inhibit the Assembly of the Perinucleolar Compartment; PC3M PTB-GFP, PNC prevalence imaging, 16 h; hits give low values; 140,000 tested, 3.1% active; activity change (PNC), negative = inhibition, % at 10 µM;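 active means readout at or below -70, meaning at least 70% loss of cells showing the perinucleolar compartment, a nuclear body marking cancer cells; inconclusive means readout between -30 and a set limit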;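 further: plate controls were DMSO wells for no effect and camptothecin positive control wells for full effect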
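Compounds are pinned in duplicate onto adhered PC3M cells stably expressing GFP-tagged PTB and incubated 16 h at 37 C. Cells are then fixed, nuclei stained with Hoechst, and PNC-positive cells counted.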
IMPase cell inh = qHTS Assay for Identifying the Cell-Membrane Permeable IMPase Inhibitors; 120,000 tested, under 10 active; inhibition (IP1 accumulation), % at 46.1 µM; CHO-M1 cells, IP1 accumulation, HTRF TR-FRET ratio; active means well fitted curve in the direction sought with a large enough effect in the signal ratio, not every such curve was filed as active; inconclusive means small, poorly fitted or top-dose-only effect, or a change in a side signal; inactive means no such curve, though single readings can be large or run the other way; the % refers to the signal ratio;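 further: cells stimulated with carbachol in lithium chloride buffer; plate controls were DMSO basal wells for no effect and reference inhibitor wells for full effect; higher means more IMPase inhibition seen as more IP1 and lower FRET ratio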
Target sequence (P97697 whole entry, looked up): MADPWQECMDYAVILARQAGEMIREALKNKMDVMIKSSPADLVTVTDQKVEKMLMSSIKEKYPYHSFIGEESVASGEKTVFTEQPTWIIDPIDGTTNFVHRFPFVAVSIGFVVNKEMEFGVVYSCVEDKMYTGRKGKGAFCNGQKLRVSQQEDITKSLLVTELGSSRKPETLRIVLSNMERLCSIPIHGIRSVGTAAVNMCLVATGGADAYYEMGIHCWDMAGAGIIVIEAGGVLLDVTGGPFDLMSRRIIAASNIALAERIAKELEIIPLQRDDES
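Seeded CHO-M1 cells were dosed with compound at up to 46 uM, stimulated with carbachol for 30 min, then lysed in IP-One detection reagents. Higher IP1 lowers the TR-FRET signal.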
HPGD block = qHTS Assay for Inhibitors of HPGD (15-Hydroxyprostaglandin Dehydrogenase). purified HPGD, NADH fluorescence kinetic, PGE2 substrate. 150,000 tested, 4.3% active. Potency, µM, inactives show at the highest dose activity change, negative = inhibition, most hits filed as inhibitors. AID 894, 2007; further: potency means the concentration at half of the fitted maximal effect
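20 nM HPGD preincubated 15 min at room temperature with compound in 50 mM Tris-HCl pH 8, 0.01% Tween 20. Started with 1 mM NAD+ and 30 uM prostaglandin E2; NADH fluorescence (360/450 nm) read 5 times over 30-s intervals, last minus first.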
ALDH1A1 block = qHTS Assay for Inhibitors of Aldehyde Dehydrogenase 1 (ALDH1A1) | Aldehyde dehydrogenase 1A1 (Homo sapiens), P00352 | Purified ALDH1A1, NADH fluorescence, propionaldehyde substrate | Potency, µM (doses to about 75.3 µM), without a hit: at the top dose activity, negative = inhibition, actives largely listed as inhibitors | 220,000 tested, 7.3% active;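 further: potency means the concentration at half of the fitted maximal effect; plate controls were no enzyme wells and a reference inhibitor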
Target sequence (P00352 whole entry, looked up): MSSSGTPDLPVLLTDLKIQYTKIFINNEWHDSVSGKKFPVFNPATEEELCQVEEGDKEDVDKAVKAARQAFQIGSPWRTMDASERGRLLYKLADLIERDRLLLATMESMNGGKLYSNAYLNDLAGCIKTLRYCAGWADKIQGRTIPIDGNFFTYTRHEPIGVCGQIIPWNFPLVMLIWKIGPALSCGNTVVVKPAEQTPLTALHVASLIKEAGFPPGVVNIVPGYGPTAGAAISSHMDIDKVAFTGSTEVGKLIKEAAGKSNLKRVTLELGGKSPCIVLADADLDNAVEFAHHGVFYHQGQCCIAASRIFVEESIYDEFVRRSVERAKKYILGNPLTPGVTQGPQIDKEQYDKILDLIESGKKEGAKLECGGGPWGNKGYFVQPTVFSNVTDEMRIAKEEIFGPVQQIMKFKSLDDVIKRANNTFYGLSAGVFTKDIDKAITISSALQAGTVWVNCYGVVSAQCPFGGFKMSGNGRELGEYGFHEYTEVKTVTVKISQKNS
* hit, by the source's call; ! = not confirmed by another sample; [ ] = dose if it differs, or a comment. Compounds with a hit are over-represented: about 10% of the library has one in this group of screens. Unless noted, the call rests on the fitted dose curve; in most records, active means well fitted inhibition curve with a large enough effect (not every such curve was filed as active); inconclusive means small, poorly fitted or top-dose-only effect, or another doubt; inactive means no such curve, though single readings can be large or run the other way. Unless noted, on the % scale 0 is the no-effect control and ±100 the full control effect.

How did CCOC(=O)N1CCN(C(=O)CSc2ccccc2)CC1 do in these assays?
KinaseGlo FLuc: -8%; LMNA splice mod: 8%; PNC inhibitor: 4; IMPase cell inh: 5; HPGD block: 10µM*; ALDH1A1 block: inconclusive

Results for COCc1cc(C)nc(SCC(=O)Nc2ccccc2C)c1C#N ?
KinaseGlo FLuc: 1%; LMNA splice mod: 0%; PNC inhibitor: 17; IMPase cell inh: -13; HPGD block: -19%; ALDH1A1 block: 2%

How did CC1=CC(c2ccccc2)n2nc(N3C(=O)CCC3=O)nc2N1 (stereo not given) do in these assays?
KinaseGlo FLuc: 0%; LMNA splice mod: -6%; PNC inhibitor: -94*; IMPase cell inh: inconclusive; HPGD block: inconclusive; ALDH1A1 block: inconclusive

What do the screens show for `CC(=O)N[C@@H](c1ccccc1)[C@]1(C)C[C@H]1[C@@H](C)C(=O)Nc1ccc2ccccc2c1`?
KinaseGlo FLuc: -3%; HPGD block: -4%; ALDH1A1 block: -5%

Results for COc1cccc(N2CC(NC(=O)COc3ccccc3F)CC2=O)c1 (stereo not given) ?
LMNA splice mod: 6%[46 µM]

What do the screens show for `OC1c2ccccc2-c2nc3ccccc3cc21` (stereo not given)?
KinaseGlo FLuc: inconclusive; HPGD block: -25%; ALDH1A1 block: inconclusive

How did COc1ccc(S(=O)(=O)NCC(c2ccc(N(C)C)cc2)N2CCCC2)cc1F (stereo not given) do in these assays?
LMNA splice mod: 5%[46 µM]

What do the screens show for `CCCc1cc(=O)[nH]c(SCC(=O)Nc2sc3c(c2C#N)CCC(C)C3)n1` (stereo not given)?
KinaseGlo FLuc: -1%; LMNA splice mod: -22%[46 µM]; ALDH1A1 block: 22µM*

How did Cc1ccccc1Nc1nc(N)nc(COC(=O)c2cccc(S(=O)(=O)N(C)C)c2)n1 do in these assays?
KinaseGlo FLuc: 2%; LMNA splice mod: 6%; PNC inhibitor: -21; HPGD block: -8%; ALDH1A1 block: -7%

Results for COc1cc(C)ccc1OCCSc1nc2ccc(NC(=O)c3ccccc3F)cc2s1 ?
LMNA splice mod: 17%[46 µM]

What do the screens show for `Cc1cc(Cl)ccc1NC(=O)CN(c1ccccc1Br)S(C)(=O)=O`?
IMPase cell inh: -1

How did COCc1nnc(NC(=O)c2sc3ccccc3c2Cl)s1 do in these assays?
KinaseGlo FLuc: -5%; LMNA splice mod: -10%; PNC inhibitor: 5; IMPase cell inh: -3; HPGD block: 32µM*; ALDH1A1 block: inconclusive

What do the screens show for `Nc1nc(SC2c3cccc4cccc(c34)C2NS(=O)(=O)c2ccccc2)n[nH]1` (stereo not given)?
KinaseGlo FLuc: 1%; LMNA splice mod: -10%; PNC inhibitor: 46; HPGD block: -6%; ALDH1A1 block: 14µM*

Results for Nc1ccc(C(=O)n2c3ccccc3c3ccccc32)cc1 ?
KinaseGlo FLuc: -3%; LMNA splice mod: inconclusive; PNC inhibitor: inconclusive; IMPase cell inh: 4; HPGD block: 32µM*; ALDH1A1 block: 11µM*

How did Cc1nn(C(=O)c2ccco2)c(C)c1Br do in these assays?
KinaseGlo FLuc: 1%; LMNA splice mod: -3%; PNC inhibitor: inconclusive; IMPase cell inh: 0; HPGD block: -6%; ALDH1A1 block: inconclusive

How did Cc1nnc(SCC(=O)NCc2ccco2)n1-c1ccc(F)cc1 do in these assays?
KinaseGlo FLuc: 1%; LMNA splice mod: -5%; PNC inhibitor: inconclusive; IMPase cell inh: 12; HPGD block: -8%; ALDH1A1 block: 25µM*

How did Cc1ccc(-c2nn(CCC(=O)NCC3CCCO3)c(=O)c3ccccc23)cc1 (stereo not given) do in these assays?
KinaseGlo FLuc: -5%; LMNA splice mod: 7%; PNC inhibitor: 6; IMPase cell inh: -16; HPGD block: -21%; ALDH1A1 block: inconclusive

Results for C/C(N)=C(/C#N)C(=O)CSc1nnc(Nc2cccc(C)c2C)s1 ?
KinaseGlo FLuc: 6%; LMNA splice mod: -9%; PNC inhibitor: -3; IMPase cell inh: inconclusive; HPGD block: 28µM*; ALDH1A1 block: inconclusive

What do the screens show for `Cc1c(Cl)cccc1-n1ncc(C(=O)Nc2ccc(Br)cc2F)c1C1CCNCC1`?
LMNA splice mod: -9%[46 µM]

How did C[C@@H](C(=O)NCc1ccccn1)[C@H]1C[C@]1(C)[C@H](NC(=O)OCc1ccccc1)c1ccccc1 do in these assays?
KinaseGlo FLuc: 0%; LMNA splice mod: -14%; PNC inhibitor: inconclusive; HPGD block: -26%; ALDH1A1 block: 32µM*!

Results for O=C1NC(=S)S/C1=C\c1coc2ccccc2c1=O ?
KinaseGlo FLuc: -2%; ALDH1A1 block: 8.9µM*

How did O=C(CCCCCn1c(SCc2ccncc2)nc2ccccc2c1=O)NCc1ccco1 do in these assays?
KinaseGlo FLuc: 0%; LMNA splice mod: -18%; PNC inhibitor: -100*; IMPase cell inh: 23; HPGD block: 18µM*; ALDH1A1 block: 25µM*

What do the screens show for `Cc1cc2c(cc(C(=O)NCCCN3CCOCC3)n2Cc2ccc(Cl)cc2)o1`?
KinaseGlo FLuc: -2%; LMNA splice mod: -17%; PNC inhibitor: inconclusive; IMPase cell inh: 7; HPGD block: 13µM*; ALDH1A1 block: inconclusive

Results for CCCOc1ncnc2c1sc1nc3c(cc12)COC(C)(C)C3 ?
KinaseGlo FLuc: 1%; LMNA splice mod: 1%[46 µM]; ALDH1A1 block: inconclusive

What do the screens show for `COC(=O)C1CCN(C(c2ccccc2)c2sc3nc(-c4ccco4)nn3c2O)CC1` (stereo not given)?
LMNA splice mod: -11%[46 µM]

What do the screens show for `CC(=O)N1CCc2c(sc(NC(=O)CSc3ccccc3)c2-c2nc3ccccc3s2)C1`?
LMNA splice mod: 18%[46 µM]

Results for O=S(=O)(c1ccc(Br)cc1)N1CCn2cccc2C1c1ccc(Br)cc1 (stereo not given) ?
LMNA splice mod: 1%[46 µM]
